This excerpt belongs to a sample that is enriched for hits.
Pf Dd2 growth: blocks in vitro growth of P. falciparum Dd2 | P. falciparum Dd2 growth, SYBR Green, 72 h | AID 1347417 | Potency, µM (highest dose often 28.9 µM), most hits filed as inhibitors | 120,000 tested, 4.3% active; active means well fitted inhibition curve with a large enough effect; further: nearly all actives have a fitted effect of over 65% in size
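Readout: SYBR Green fluorescence, 485 nm excitation, 535 nm emission, after ~16 h lysis at 37C. Before that, Dd2-infected red cells (2.5% hematocrit) grew 72 h with compound, 29 uM top final concentration.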
Each line names hits and unclear results; the compound was inactive in the other large screens.

COc1ccc(CNC(=O)CSc2n[nH]c(-c3ccc(OC)cc3)n2)cc1	none
COc1ccccc1CNC(=O)c1ccc(Cn2c(SCc3ccccc3)nc3cccnc32)cc1	Pf Dd2 growth 8.9µM
Cc1nc(-c2ccccc2)sc1CCNC(=O)C(=O)Nc1ccc2c(c1)OCCO2	none
COc1ccccc1-c1nnc2n1C(C(=O)N1CCN(c3ncccn3)CC1)CC2 (stereo not drawn)	none
CCCCc1nn2c(=O)cc(COC(=O)CNC(=O)COc3ccc(C)cc3)nc2s1	none
NC1C[C@H](Cn2cc(-c3cccnc3)nn2)[C@@H](O)[C@H]1O (stereo partly drawn)	none
COc1ccc(NC(=O)c2cc3nc(-c4ccc(Cl)c(Cl)c4)cc(C(F)(F)F)n3n2)c(OC)c1	none
COc1ccc(N2C(=O)CSC23C(=O)N(CC(N)=O)c2ccccc23)cc1 (stereo not drawn)	none
Cc1cc(C)c(CNC(=O)c2nc(-c3ccccc3C)cc3c2ccn3C(C)C)c(=O)[nH]1	none
CC(C)c1noc(CC2CCN(C(=O)c3ccc(N(C)C)cc3)CC2)n1	none
C=CCC1(C(=O)O)CCCN(Cc2cnc(NCc3ccccc3)nc2)C1 (stereo not drawn)	none
Cc1cc(C)cc(NC(=O)CN2C(=O)c3ccccc3Sc3ccc(C(=O)N4CCOCC4)cc32)c1	none
CCOC(=O)c1cccc(Nc2cc(-c3ccccc3)ncn2)c1	none
COc1cccc(OC)c1C(=O)Nc1nc2c(s1)CCc1ccccc1-2	none
Cc1cn2nc(C(=O)N3CCC(NC(=O)c4ccccc4C)CC3)cc2c(=O)[nH]1	none
O=C1CCN(C(=O)CCc2nc3ccccc3[nH]2)CCCCCCN1	none
CCOc1cccc(CC(=O)NCc2ccc3c(c2)CCN3C(=O)c2cccc(C)c2)c1OCC	none
CCc1ncc(C(=O)NC(c2ccc(C)cc2)c2cccs2)cn1 (stereo not drawn)	Pf Dd2 growth 10µM
CCn1cc(-c2ccc(Cl)cc2)cc1C(=O)NCc1ccncc1	none
COc1ccc(Nc2cc3c(cn2)CN(CCc2ccccc2)CCN3)cc1OC	Pf Dd2 growth 10µM
Cc1noc(C)c1[S+](=O)([O-])N1CCc2nc(C(C)C)nc(-c3ccc(Cl)cc3)c2C1	none
CC1=NS(=O)(=O)N(Cc2ccccc2C(F)(F)F)C=C1C(=O)O	none
COc1cccc(CN2CCNC(=O)C2CC(=O)N2CCNC(=O)C2)c1OC (stereo not drawn)	none
CCC(=O)N1CCc2cc(S(=O)(=O)NCc3ccc(C)cc3)ccc21	none
C=CCN1CC(C(=O)N2CCN(Cc3ccccc3C#N)CC2)CC1=O (stereo not drawn)	none
COCCNC(=O)Cn1ccn2nc(-c3ccc(F)cc3)c(CO)c2c1=O	none
Cc1ccccc1N1CCN(C(=O)Cn2nc3n(c2=O)CCC(N)CC3)CC1 (stereo not drawn)	none
Cc1noc(C)c1-c1cnc(Nc2cc(F)cc(N3CCOCC3)c2)c2c1CCO2	none
Cc1nc2c(NS(=O)(=O)c3cccc(C#N)c3)cccn2n1	none
O=C(c1ccncc1)N1CC2CC(C1)[C@H]1CCCC(=O)N1C2 (stereo partly drawn)	none
CCn1cc(CN2CC[C@H](CNC(=O)COC)[C@H](N(C)C)C2)c(C)n1	none
COc1ccc(CCNC(=O)c2ccc3c(c2)N(Cc2ccccc2C)C(=O)c2ccccc2S3)cc1OC	none
CCOc1ccc(C2CC(=O)n3nc(-c4ccc(C)cc4)nc3S2)cc1OC (stereo not drawn)	none
Cn1ccnc1-c1ccc(N2CC[C@](C)(O)[C@@H](O)C2)nn1	none
Cc1noc(C)c1-c1cc2cc(C(C)C)oc2c(NC(C)C)n1	none
Cc1ccc(S(=O)(=O)c2nc(-c3cccs3)oc2SC(C)C)cc1	none
CCn1ccc(C(=O)N2C[C@@H](Oc3cccnc3)C[C@H]2C(=O)NC)n1	none
COc1ccc(C(=O)N2CCC(n3cc(-c4nc(-c5ccccc5)no4)nn3)CC2)cc1	Pf Dd2 growth 1.3µM
CCOC(=O)CC1c2cc(OCC)c(OCC)cc2CCN1C(=O)Nc1cccc(Cl)c1 (stereo not drawn)	none
Cc1cc2cc(-c3c(C)noc3C)nc(NC3CCN(C)CC3)c2o1	Pf Dd2 growth 10µM
CN1CCC(N2CCN(S(=O)(=O)Cc3ccccc3)CC2)C1=O (stereo not drawn)	none
Cc1ccc(C2=NN(CC(=O)NCCc3ccc(Cl)cc3)C(=O)CC2)cc1	none
O=C(c1nnc(CNCc2cccc(F)c2)n1-c1cccnc1)N1CCC[C@@H]1C(c1ccccc1)c1ccccc1	none
C[S+](=O)([O-])N1Cc2ccccc2CC2(CCCN2CC2CCNCC2)C1 (stereo not drawn)	none
O=C(c1c[nH]c2ccccc12)N1CCC2(CC1)CN(c1ccncn1)CC2CO (stereo not drawn)	Pf Dd2 growth 5.6µM
Cn1c(CO[C@H]2CN(Cc3ccc4c(c3)OCO4)C[C@H]2F)nc2ccccc21	none
CCc1n[nH]c(CC2CCN(C(=O)Nc3ccc4c(c3)OCCO4)CC2)n1	none
Cc1ccc(OCc2nc(C3CCCCN3C(=O)c3ccncc3)no2)cc1 (stereo not drawn)	none
O=C(CC(c1ccccc1)c1ccccc1Cl)N1CCOCC1 (stereo not drawn)	none
CN(Cc1ccccc1CN1CCCC1)c1nccc(-c2ccccn2)n1	Pf Dd2 growth 3.5µM
CN(Cc1ccc(-n2cccn2)cc1)Cc1nc(Cc2cccc(F)c2)no1	none
O=C(NCc1ccccc1)c1cc2c(s1)CCN(C(=O)c1ccccc1)C2	none
CCOc1ccccc1NC(=O)CN(c1cc(C)cc(C)c1)S(=O)(=O)c1c(C)nn(C)c1C	none
Cc1ccc2nc(-c3ccco3)c(Nc3ccc4c(c3)OCCO4)n2c1	none
C[C@H]1[C@@H]2[C@@H](O)C([C@H](C)C(=O)N(C)CCC#N)CC[C@@]2(C)CC[C@@H]1NC(=O)C1CCCCC1 (stereo partly drawn)	none
COc1cc(-c2noc(CN3CCN(c4cccc(Cl)c4)CC3)n2)cc(OC)c1OC	none
CCc1ccc(-c2cn3c(n2)sc2cc(C(=O)NCCC4=CCCCC4)ccc23)cc1	none
CN(Cc1ccccc1)S(=O)(=O)c1ccc2[nH]c3c(c2c1)CCCCC3	none
O=C(CCc1ccccc1)N(Cc1cccnc1)c1nc2c(F)cc(F)cc2s1	Pf Dd2 growth 10µM
CCOc1ccc(CC(=O)NC2CCN(c3cc(-c4ccccc4)[nH]n3)C2)cc1OCC (stereo not drawn)	Pf Dd2 growth 7.94µM
O=C(Nc1ccccc1)Nc1ccc([C@@H](O)[C@H]2COCC(=O)N2CC2CC2)cc1	none
O=C(NC[C@H]1C[C@@H]2CCN1C[C@@H]2CN1CCN(c2ccccn2)CC1)Nc1ccccc1	none
CCc1cccc2c(C(CC(=O)NCCc3ccccc3)c3ccc(OC)c(OC)c3)c[nH]c12 (stereo not drawn)	none
COc1ccc(-c2nc3c(c(-c4ccccc4)n2)CN(C(=O)c2ccccc2Cl)CC3)cc1	Pf Dd2 growth 10µM
CCc1cnc(N2CCC3(CC2)C(=O)Nc2cc(OC4CCCC4)c(OC)cc23)nc1	none
O=C(NC1CCCCC1)c1ccc(Cn2c(SCc3ccccc3F)nc3cccnc32)cc1	none
COCC(=O)N1CCn2c(nn(-c3ccncc3)c2=O)C1	none
COc1ccc(-n2c(-c3ccco3)nc3c(cnn3-c3ccc(Cl)cc3)c2=O)cc1	Pf Dd2 growth 10µM
O=C(NC1CC(c2nnc(CO)n2C2CC2)C1)C1(c2ccccc2)CCCC1 (stereo not drawn)	none
COC(=O)c1ccc2nc(C[C@@H]3C[C@@H](C(C)C)[C@H](CN(C)C)C=C3C)[nH]c2c1	Pf Dd2 growth 13µM
O=C(c1cccc(O)c1)N1CCC(CO)(CN2CCCC2)CC1	none
CC(C)(C)OC(=O)N1CC(Nc2ccc(O)cc2)C1	Pf Dd2 growth 11µM
CC(C)N1C(=O)CO[C@H]2CCN(Cc3ccccc3)CC[C@@H]21	none
COc1ccc(C2(C(=O)NCCc3ncc(C)n3C3CC3)CC2)cc1	Pf Dd2 growth 2.5µM
Cc1cccc(N(C)C(=O)Cn2nc3n(c2=O)CCCC3)c1	none
Cc1ccc(/C=C/c2onc(C)c2S(=O)(=O)N2CCC(C(=O)Nc3ccc(Br)c(C)c3)CC2)cc1	none
COCCOCC(=O)N1Cc2ccccc2OC2(CCN(C)CC2)C1	none

Screens from PubChem BioAssay.
